Shown are actives, neighbours in structure and some others; about 19% of the full set was active somewhere.
Pf growth 48h: P. falciparum growth inhibition at 48 hours (one generation); P. falciparum luciferase growth in erythrocytes, 48 h; Potency, µM (titrated, usually from 28.7 µM), inactives show top-dose activity change, negative = inhibition, actives largely listed as inhibitors; 310,000 tested, 5.9% active; AID 504832; note: potency is the fitted concentration of half-maximal effect; % is set by controls: 0 for no effect and ±100 for the full control effect
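Luciferase-expressing parasites in RBCs, 2% Hct / 0.1% parasitemia final; RPMI 1640 + 0.5% Albumax; 37 C, 5% CO2, one generation; luminescence read-out, lower signal = inhibition.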
MARV entry inh: inhibitors of Marburg virus binding or cell entry; 300,000 tested, 1.8% active; Marburg virus pseudotyped entry inhibition, cell reporter; AID 540276; Potency, µM (series often up to 37.8 µM), for the others: top-dose activity change, negative = inhibition, usual class: inhibitors; calls by dose curve; tested in HEK293 cells; note: potency is the fitted concentration of half-maximal effect; % is set by controls: 0 for no effect and ±100 for the full control effect
Cycloheximide cs: counter-screen hit for Shiga toxin inhibitors, cycloheximide | max response, % | cell reporter, cycloheximide protein synthesis inhibition counterscreen | AID 2314 | 300,000 tested, 12% active; in the data active = max response mostly above about 13%, no sharp cut-off; inactive = mostly below about 14%; note: read at 38.3 µM for the half of the compounds with a filed dose; 0% is about no effect
Pf growth 96h: P. falciparum growth inhibition at 96 hour, primary screen for plastid delayed-death inhibitors. P. falciparum luciferase reporter growth, 96 h. Potency, µM (titrated, usually from 28.7 µM), without a hit: at the top dose activity change, negative = inhibition, actives largely listed as inhibitors. 320,000 tested, 6.9% active; note: potency is the fitted concentration of half-maximal effect; % is set by controls: 0 for no effect and ±100 for the full control effect
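Readout is luminescence from an integrated firefly luciferase in P. falciparum. Red cells, 2% hematocrit and 0.05% parasitemia final, were cultured with compound through two parasite generations (96 hours) at 37 C, 5% CO2.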
Shiga toxin inh: blocks Shiga toxin action in Vero cells. Vero cells, Shiga toxin protein synthesis inhibition reporter. inhibition, % at 38.7 µM. 290,000 tested, 9.2% active. AID 2315; in the data active = inhibition mostly above about 28%, no sharp cut-off; inactive = mostly below about 43%; note: 0% is about no effect
LASV entry inh: blocks Lassa virus binding to or entry into cells; Lassa virus pseudotype entry inhibition, cell reporter; Potency, µM (top dose mostly 37.9 µM), inactives show top-dose activity change, negative = inhibition, actives largely listed as inhibitors; 300,000 tested, 1.2% active; calls by dose curve; tested in HEK293 cells; note: potency is the fitted concentration of half-maximal effect; % is set by controls: 0 for no effect and ±100 for the full control effect; nearly all actives have a fitted effect of over 50% in size
The depositor's hits bear a star; ? = inconclusive; · = no result given; + = active, no number; [ ] = dose if it differs, or a comment. Unless noted, calls come from the whole dose curve; as a rule, active = well fitted inhibition curve with a large enough effect; inconclusive = small, poorly fitted or top-dose-only effect, or another doubt; inactive = no such curve, though single readings can be large or run the other way.

SMILES	Pf growth 48h	MARV entry inh	Cycloheximide cs	Pf growth 96h	Shiga toxin inh	LASV entry inh
COc1ccc(NCc2cc3cc(OC)ccc3[nH]c2=O)cc1	-19.6%	-19.6%	-3.2	-28.3%	-8.1	?
CN(C)c1ccc(C(=S)N2CCCCC2)cc1	29.9%	5.4%[46.1 µM]	22.6*	4.8%	37.0*	5.9%
COc1ccc(-c2ccnc3nc(N4CCN(c5ccccc5)CC4)nn23)cc1	?	?	4.5	9.28µM*	-2.7	?
COc1cccc(Nc2cc(C)nc3ccccc23)c1	?	?	3.1	1.6%	-4.4	1.0%
O=C(Nc1ccc(F)cc1)C1C2CCC3C(CCC21)C3(Cl)Cl (stereo not drawn)	?	-10.0%[46.1 µM]	0.3	7.8%	13.0	?
Cc1cc(Br)c(S(=O)(=O)NCCN2CCOCC2)cc1C	?	16.7%	-3.7	·	-14.7	5.3%
CCOc1cc(/C=N/NC(=O)C(=O)NCc2ccc3c(c2)OCO3)ccc1OCC(=O)N1CCOCC1	30.5%	-14.7%[46.1 µM]	-1.1	25.9%	-11.2	8.9%[46.1 µM]
CCC(=O)Nc1nnc(SCC(=O)NCc2ccc3c(c2)OCO3)s1	12.8%	?	11.0	22.5%	-3.5	0.2%
CC(C)Cc1nc(N2CCN(C(=O)c3ccco3)CC2)c(C#N)c2c1CCC2	2.33µM*	?	8.8	37.6%	52.4	?
CCOC(=O)CC1COCCN1C(=O)CCc1nnc(-c2ccsc2)o1 (stereo not drawn)	11.6%	?	33.0*	-26.2%	34.0	11.2%
CCCCn1nc(C(=O)Nc2nc3c(s2)CCCC3)c2ccccc2c1=O	?	-4.0%	7.2	6.57µM*	-13.3	-9.6%
CC(C)Oc1ccc(CC2CC(=O)NC2=O)cc1 (stereo not drawn)	39.6%	?	-1.6	10.4µM*	-5.1	1.7%
O=C(COc1ccccc1)NC(=S)Nc1cccc([N+](=O)[O-])c1	5.1%	12.6%	7.3	1.65µM*	16.6	11.3%
Clc1nc(-c2ccccn2)nc2scc(-c3ccccc3)c12	?	?	92.6*	-43.5%	+	?
C=C(C)CSc1nc2c(c(=O)[nH]c(=O)n2C)n1Cc1ccccc1	?	·	-4.0	?	2.0	·
Cc1ccccc1-n1c(SCC(=O)Nc2ccc3c(c2)OCO3)nnc1-c1ccccn1	?	?	-1.6	29.1%	7.8	-13.7%
Cc1ccc(CSCCC(=O)N2CCN(c3cc(C)ccc3C)CC2)cc1	·	·	·	·	·	-4.7%[46.1 µM]
CCOC(=O)c1ccc(NC(=O)CN(C)S(=O)(=O)c2ccc(Br)s2)cc1	?	?	16.4*	20.3%	22.8	2.5%
c1ccc(C[n+]2cccc3c4ccccc4ccc32)cc1	0.0738µM*	?	-0.8	11.0%	-4.7	7.08µM*
c1ccc2sc(SSc3nc4ccccc4s3)nc2c1	19.5%	·	·	-2.6%	·	·
O=C(c1ccc(-c2ccccc2Cl)o1)N1CCCCCCC1	·	?	·	·	·	-5.6%
O=c1[nH]cnc2nc[nH]c12	-9.1%	·	·	-23.1%	·	·
CC1CCN(c2ccc(C(=O)O)cc2N)CC1	35.3%	13.6%[46.1 µM]	25.4*	3.29µM*	-13.6	1.9%
NC(=O)c1nsc(C(=O)N(c2ccc3c(c2)OCCO3)C(C(=O)NCC2CCCO2)c2ccc(F)cc2)c1N (stereo not drawn)	?	?	28.5*	-3.0%	63.5*	?
C=CCn1cnc2c(oc3ccccc32)c1=O	55.6%	0.5%	25.1*	-9.9%	35.6	?
SMILES	Pf growth 48h	MARV entry inh	Cycloheximide cs	Pf growth 96h	Shiga toxin inh	LASV entry inh
Cc1cc(OCC(=O)NCC(C)C)cc(C)c1Br	·	22.9%	22.3	?	12.8	24.4%
CCC(C)(CC(=O)Nc1nccs1)c1ccccc1 (stereo not drawn)	·	8.9%	1.8	-0.5%	-4.8	?
N#Cc1c[nH]n2c(=O)cc(Cc3ccccc3)nc12	-9.1%	2.7%	-2.8	·	-10.7	?
C[N+](C)(C)CCCN(Cc1ccc2c(c1)OCO2)C(=O)NC1CCCCC1	?	·	10.1	?	15.6	·
CC(=O)c1cccc(NC(=O)c2cccc3ccccc23)c1	37.0%	·	8.4	33.9%	-3.9	·
Cc1[nH]c2ccccc2c1N=Nc1cccc(C(=O)O)c1	167.9%	1.1%	58.5*	35.6%	107.7*	?
CC1(C)C(=O)Nc2ccccc2N1C(=O)COC(=O)CCSc1ccccc1	10.1%	-6.2%	-2.0	·	14.3	-1.6%
COc1ccc(C(=O)NCCC2=CCCCC2)cc1[N+](=O)[O-]	20.8%	19.0%[46.1 µM]	23.8*	24.5%	41.2*	?
COc1ccc(C2N(C(=O)c3ccccc3)CCN2C(=O)c2ccc(C)cc2)cc1 (stereo not drawn)	·	-5.8%	-5.0	?	-5.0	?
COc1ccc(/C=C/C(=O)Nc2cccnc2Cl)cc1	·	·	42.0*	253.2%	60.4*	·
Cc1cccc(OCc2nnc(SCC(=O)N3CCCC3)n2C)c1	-0.5%	-0.9%	13.4	-19.1%	-6.9	-6.9%
Cc1ccc(C(=O)NCCCN2CCOCC2)cc1	·	14.6%	·	·	·	20.3%
CCSc1nnc(-c2ccccc2N)c(=O)[nH]1	36.2%	28.7%	23.9*	?	52.5*	13.2%
Cc1ccc(-n2ncc3c(NCc4ccco4)ncnc32)cc1C	71.3%	5.0%[46.1 µM]	50.9*	?	91.2*	20.1%
COc1ccc(O)c(C(=O)CC(=O)c2cccnc2)c1	·	?	·	·	·	-2.2%[46.1 µM]
O=C1NCCN/C1=C\C(=O)c1cccc(Br)c1	63.5%	·	34.2*	170.8%	71.6*	·
O=C(COC(=O)c1cccnc1)Nc1ccccc1	?	0.0%	-4.1	?	-4.2	6.4%
O=C(CSc1ccccn1)Nc1ccccc1F	53.0%	3.3%	10.5	7.6%	7.3	4.7%
Cc1cc(NC(=O)C(C)SCC(=O)N(Cc2ccccc2)c2ccccc2)no1 (stereo not drawn)	?	3.55µM*	·	-13.7%	·	?
Cn1c(SCC(=O)OC2CCCCC2)nnc1-c1ccco1	-8.1%	12.9%[46.1 µM]	15.6*	?	15.8	1.7%
N#Cc1ccccc1OCC(=O)NCC(c1cccs1)N1CCOCC1 (stereo not drawn)	-11.0%	·	-3.0	8.1%	-3.7	·
COc1ccc(OC)c(-c2csc(NC(=O)c3ccccc3F)n2)c1	11.5%	·	-2.0	?	-5.3	·
O=C(COc1ccccc1)NCCS(=O)(=O)N1CCN(c2ccccc2)CC1	-11.6%	16.8%	·	10.0%	·	4.0%
CCCCn1c(N)c(N(CCC(C)C)C(=O)COC(=O)c2ccc([N+](=O)[O-])s2)c(=O)[nH]c1=O	·	-0.9%	·	·	·	1.1%
